Screening results from PubChem BioAssay.
Only some compounds are listed: those with a hit (about 6.8% of all), similar ones and a draw of the others.
C diff growth: inhibitors of Clostridium difficile growth | Clostridium difficile clinical isolate growth, OD600, 24 h; stronger effect = lower value | growth activity, negative = inhibition, % at 16 µg/mL (by protocol) | 86,000 tested, 0.25% active;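 active means mean growth activity at or below -80% and every replicate also at or below -80%; inconclusive means mean at or below -80% but some replicate above -80%; inactive means mean growth activity above -80%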;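 further: 0% = DMSO wells and -100% = levofloxacin 16 µg/mL wells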
Pf Dd2 growth: P. falciparum Dd2 growth inhibition; 94,000 tested, 2.3% active; SYBR Green, 72 h; stronger effect = lower value; AID 1159554; activity change, % at 10 µM; in the data active means activity change below about -80%; inconclusive means no clear call, values can overlap the other calls
T cruzi growth-1: inhibitors of T. cruzi proliferation; T. cruzi beta-gal in NIH3T3, GalScreen luminescence, 90 h; inhibition, % at 8.34 µM; 77,000 tested, 5.9% active;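 active means mean inhibition above about 93%, with at least 55% of replicates each passing it, limit read from the data, passing the limit was not always enough; inconclusive means only one of those two conditions holds; inactive means neither condition holds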
T cruzi growth-2: inhibitors of T. cruzi proliferation; shares compounds with T cruzi growth-1; T. cruzi beta-gal in NIH3T3, GalScreen luminescence, 90 h; inhibition, % at 8.35 µM; 5,600 tested, 72% active; AID 651739;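 active means mean replicate inhibition above about 95% and at least 55% of replicates individually reaching it, limit read from the data; inconclusive means only one of the two criteria is met; inactive means neither criterion is met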
T cruzi growth-3: blocks T. cruzi growth in NIH3T3 host cells; shares compounds with T cruzi growth-1; T. cruzi beta-gal in NIH3T3, GalScreen luminescence, 90 h; inhibition, % at 2.09 µM; 5,600 tested, 21% active;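 active means mean inhibition above about 95%, with at least 55% of replicates also reaching it, limit read from the data; inconclusive means meets just one of the two conditions; inactive means meets neither condition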;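 further: plate controls were neutral control median for no effect and positive control median for full effect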
3T3 cytotox: NIH/3T3 (mouse) viability loss. shares compounds with T cruzi growth-1. NIH/3T3 viability, CellTiter-Glo ATP luminescence, 90 h. cytotoxicity (signal decrease), % at 8.35 µM. 5,600 tested, 14% active. AID 651742;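 active means mean signal decrease across replicates above about 35% based on untreated-well scatter, with enough replicates individually passing, limit read from the data; inconclusive means no rule stated though some were filed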;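 further: 0% = median of neutral control wells and 100% = median of positive control wells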
NIH3T3 tox 2: NIH/3T3 (mouse) viability loss; 5,600 tested, 56% active; inhibition, % at 24.9 µM; NIH/3T3 viability, CellTiter-Glo ATP luminescence, 90 h; AID 651744; shares compounds with T cruzi growth-1;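 active means mean loss of cell viability signal at or above a set limit, and enough replicates individually reaching it; inconclusive means meets only the mean limit or only the replicate share; inactive means meets neither condition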;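 further: 0% = median of neutral control wells and 100% = median of positive control wells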
* = called active by the depositor.

What do the screens show for `CCCNC(=O)C[C@H]1CC[C@H]2[C@@H](COc3ccc(NS(=O)(=O)CC)cc3C(=O)N2C)O1`?
C diff growth: 12.1; Pf Dd2 growth: 13.5; T cruzi growth-1: -31.0

Results for O=S(=O)(c1ccccc1F)N1CC[C@@H]2[C@H](CO)Nc3ccc(-c4ccc(F)cc4)cc3[C@@H]21 ?
C diff growth: -13.9; Pf Dd2 growth: -11.7; T cruzi growth-1: inconclusive; T cruzi growth-2: 90.0; T cruzi growth-3: 84.3; 3T3 cytotox: 12.0; NIH3T3 tox 2: 105.4*

How did C[C@@H]1CN([C@H](C)CO)C(=O)c2cc(NS(=O)(=O)c3cccs3)ccc2O[C@@H](C)CCCCO[C@H]1CN(C)C(=O)C1CCCCC1 do in these assays?
C diff growth: -15.9; Pf Dd2 growth: -46.8

What do the screens show for `CN(C)C(=O)C[C@H]1CC[C@@H]2[C@H](COc3ccc(NS(=O)(=O)c4cccc(F)c4)cc3C(=O)N2C)O1`?
C diff growth: 3.5; Pf Dd2 growth: 1.0; T cruzi growth-1: 35.1

How did CC(C)CC#Cc1ccc([C@H]2[C@H](CO)N3CCCCN(C(=O)NC4CCCC4)C[C@@H]23)cc1 do in these assays?
C diff growth: -7.6; Pf Dd2 growth: -34.7; T cruzi growth-1: 112.8*; T cruzi growth-2: 93.1; T cruzi growth-3: 86.7; 3T3 cytotox: 43.1*; NIH3T3 tox 2: 103.3*

Results for CC(C)CC#Cc1ccc2c(c1)O[C@H](CN(C)C(=O)Cc1ccncc1)[C@@H](C)CN([C@H](C)CO)S2(=O)=O ?
C diff growth: 1.9; Pf Dd2 growth: -65.0; T cruzi growth-1: inconclusive; T cruzi growth-2: 100.7*; T cruzi growth-3: 69.9; 3T3 cytotox: 3.4; NIH3T3 tox 2: -7.0

Results for COc1ccc2c3c([nH]c2c1)[C@@H](CO)N(C(=O)C1CCCC1)CC31CCN(Cc2nccs2)CC1 ?
C diff growth: -2.7; Pf Dd2 growth: -58.7

How did C[C@H]1CN([C@@H](C)CO)C(=O)c2cccc(NC(=O)c3nc4ccccc4s3)c2O[C@H]1CN(C)C(=O)Nc1ccc(C(F)(F)F)cc1 do in these assays?
C diff growth: 3.4; Pf Dd2 growth: -72.8; T cruzi growth-1: 73.6

How did COc1cccc(C(=O)Nc2ccc3c(c2)OC[C@H](C)N(CC2CC2)C[C@H](C)[C@@H](OC)CN(C)C3=O)c1 do in these assays?
C diff growth: -1.4; Pf Dd2 growth: 14.4

What do the screens show for `C[C@@H]1CN([C@@H](C)CO)C(=O)c2cc(-c3cccc(F)c3)cnc2O[C@H]1CN(C)C(=O)c1cnccn1`?
C diff growth: -3.7; Pf Dd2 growth: 19.5; T cruzi growth-1: -71.5

What do the screens show for `CCC(=O)N1CC2(C1)[C@H](c1ccc(-c3cccc(OC)c3)cc1)[C@H](CO)N2C(C)=O`?
C diff growth: -7.1; Pf Dd2 growth: -5.3

What do the screens show for `CO[C@H]1CN(C)C(=O)c2cc(C#N)ccc2OC[C@@H]2O[C@@H](CC[C@H]2OC)CCN(C)C(=O)[C@H]1C`?
Pf Dd2 growth: 14.0; T cruzi growth-1: -32.6

How did C[C@@H]1CN([C@H](C)CO)C(=O)c2c(c3ccccc3n2C)-c2ccccc2CO[C@@H]1CN(C)C(=O)Nc1ccc2c(c1)OCO2 do in these assays?
C diff growth: -5.4; Pf Dd2 growth: -28.6

Results for C[C@@H]1CN([C@H](C)CO)C(=O)c2cc(Br)cnc2O[C@@H]1CN(C)CC1CCOCC1 ?
C diff growth: 1.7; Pf Dd2 growth: 25.3; T cruzi growth-1: 29.7

Results for CCC(=O)Nc1ccc2c(c1)OC[C@@H](C)N(Cc1nccs1)C[C@@H](C)[C@@H](OC)CN(C)C2=O ?
C diff growth: -0.7; Pf Dd2 growth: -15.3; T cruzi growth-1: 6.3

How did CC(C)C#Cc1ccc2c(c1)O[C@H](CN(C)Cc1ccccn1)[C@@H](C)CN([C@@H](C)CO)S2(=O)=O do in these assays?
C diff growth: 20.9; Pf Dd2 growth: -59.9; T cruzi growth-1: inconclusive; T cruzi growth-2: 107.3*; T cruzi growth-3: 79.2; 3T3 cytotox: 0.2; NIH3T3 tox 2: 78.2*

How did CNC(=O)C[C@@H]1CC[C@@H]2[C@@H](COc3ccc(NC(=O)Nc4ccc(C)cc4)cc3C(=O)N2C)O1 do in these assays?
C diff growth: 19.1; Pf Dd2 growth: -3.1; T cruzi growth-1: -5.3

What do the screens show for `C[C@@H]1CN([C@@H](C)CO)C(=O)c2cc(NC(=O)Nc3ccccc3)ccc2O[C@@H](C)CCCCO[C@H]1CN(C)Cc1ccccc1`?
Pf Dd2 growth: -66.6

How did C[C@H](CO)N1C[C@H](C)[C@H](CN(C)C(=O)Nc2ccc3c(c2)OCO3)OCCCC[C@H](C)Oc2ccc(NC(=O)Nc3ccc(C(F)(F)F)cc3)cc2C1=O do in these assays?
C diff growth: 3.6; Pf Dd2 growth: -60.1; T cruzi growth-1: 98.5*; T cruzi growth-2: 101.4*; T cruzi growth-3: 110.0*; 3T3 cytotox: -10.5; NIH3T3 tox 2: 0.3

Results for OC[C@@H]1[C@H](c2ccc(C3=CCCC3)cc2)[C@H]2CN(CCC(F)(F)F)CCCCN12 ?
C diff growth: 2.3; Pf Dd2 growth: -76.9; T cruzi growth-1: 103.2*; T cruzi growth-2: 100.2*; T cruzi growth-3: 57.7; 3T3 cytotox: 15.2; NIH3T3 tox 2: 103.1*

Results for O=C(C[C@@H]1C=C[C@H](NC(=O)c2cccc(F)c2)[C@@H](CO)O1)NCCN1CCCC1 ?
C diff growth: -3.0; Pf Dd2 growth: 3.7

Results for CC(C)CC#Cc1ccc2c(c1)O[C@H](CN(C)C(=O)Cc1ccccc1)[C@H](C)CN([C@@H](C)CO)S2(=O)=O ?
C diff growth: 0.6; Pf Dd2 growth: -30.9; T cruzi growth-1: 121.0*; T cruzi growth-2: 99.2*; T cruzi growth-3: 94.5; 3T3 cytotox: 17.8; NIH3T3 tox 2: 99.8*

Results for CN(C)CC(=O)N1C[C@@H]2[C@H](c3ccccc31)[C@H](CO)N2C(=O)c1ccccn1 ?
C diff growth: -1.6; Pf Dd2 growth: -2.7; T cruzi growth-1: 15.7

How did O=C(N[C@H]1C=C[C@@H](CC(=O)N2CCCCC2)O[C@@H]1CO)c1ccccn1 do in these assays?
Pf Dd2 growth: 7.1; T cruzi growth-1: -40.7

Results for CO[C@@H]1CN(C)C(=O)c2cc(NC(=O)c3nc4ccccc4s3)ccc2OC[C@@H](C)NC[C@H]1C ?
Pf Dd2 growth: -30.4; T cruzi growth-1: -56.0
